According to PubChem BioAssay (EPA / NIEHS):
Inconclusive results are not listed. The source made the active and inactive calls. Rule for the calls, unless noted: active = hit-call score of the fitted dose curve at least 0.9, where 1 is the maximum; inconclusive = response in the unintended direction; inactive = score below 0.9.

Experiments:
[1] = TOX21_PR_BLA_Followup_Agonist_viability: Viability Assessment in the Tox21 HEK293 Progesterone Receptor (PR) Agonism Beta-lactamase Follow-Up Assay (AID 2283935);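 note: cells exposed to compound for 16 hr at 37 °C; signal loss means lower viability so actives are cytotoxic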
How it was run: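 HEK293T PR-UAS-bla, 3,000 cells/well, 2% CS-FBS; 6 hr pre-incubation; cpd in DMSO, 16 hr 37C; LiveBLAzer 2 hr RT, then CellTiter-Glo 30 min RT, luminescence. Decrease = lost viability.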

[2] = TOX21_PR_BLA_Followup_Antagonist_viability: Viability Assessment in the Tox21 HEK293 Progesterone Receptor (PR) Antagonism Beta-lactamase Follow-Up Assay (AID 2283936);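 note: hits lower the luminescence signal meaning cytotoxicity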
How it was run: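 PR-UAS-bla HEK293T cells (3,000/well, 2% charcoal-stripped FBS) given compound plus R5020 agonist, 16 h at 37C. CellTiter-Glo added after bla read, 30 min at room temperature; luminescence loss indicates cytotoxicity.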

PGR (gene 5241) [3] = molecular target: PGR (gene 5241) (UniProt P06401); test: TOX21_PR_LUC_Followup_Antagonist: Tox21 HEK293 Progesterone Receptor (PR) Antagonism Luciferase Follow-Up Assay (AID 2283938);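 note: curve fitted upward as signal gain over DMSO baseline despite antagonist label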
How it was run: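 A follow-up to the PR bla screen using HEK293-PR-A-luc cells, multiplexed with cell viability to flag cytotoxicity. Reporter luminescence after 16 h compound exposure was analysed relative to DMSO.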

[4] = TOX21_PR_LUC_Followup_Antagonist_viability: Viability Assessment in the Tox21 HEK293 Progesterone Receptor (PR) Antagonism Luciferase Follow-Up Assay (AID 2283940)
How it was run: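 Multiplexed viability counter-screen: after 5 days in charcoal-stripped-FBS medium, HEK293-PR-A-luc cells are plated, pinned with DMSO-dissolved compounds for 16 h at 37C, and ATP content is quantified luminescently via CellTiter-Glo.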

[5] = TOX21_PR_LUC_Followup_Agonist_viability: Viability Assessment in the Tox21 HEK293 Progesterone Receptor (PR) Agonism Luciferase Follow-Up Assay (AID 2283941);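 note: loss of signal means cytotoxicity so actives lower viability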
How it was run: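 Cells were kept 5 days in charcoal-stripped serum medium before plating HEK293-PR-A-luc at 3,000 cells/well. After 5 h they received DMSO-dissolved compound and incubated 16 h at 37C. Viability was taken from CellTiter-Glo ATP luminescence.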

[6] = molecular target: Thyroid hormone receptor alpha (Rattus norvegicus) + Thyroid hormone receptor beta (Rattus norvegicus) (UniProt P18113+P63059); test: TOX21_TR_LUC_GH3_Antagonist_Followup: Tox21 GH3 Thyroid Hormone Receptor Antagonism Luciferase Follow-Up Assay (AID 2283942)
How it was run: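 Confirmatory qHTS, antagonist mode: T3 (1.0 nM final) + test cpd, 15 conc, 92 uM–5nM final, GH3 rat pituitary line, 24 h, 37C. Luc reporter, RLU vs DMSO.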

THRA (gene 7067) = THRA (gene 7067) (UniProt P10827); test: TOX21_TRA_COA_Antagonist_Followup_ratio: Tox21 Thyroid Hormone Receptor alpha Antagonism through Coactivator Recruitment Follow-Up Assay, Ratio (AID 2283953)
How it was run: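 520:495 nm emission ratio (excitation 340 nm) reports fluorescein-SRC-2 peptide recruitment to GST-TRα LBD by TR-FRET with Tb anti-GST antibody. Values were normalized to DMSO (0%) and T3 control wells (100%); loss of signal indicated antagonism.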

THRB (gene 7068) = THRB (gene 7068) (UniProt P10828); test: TOX21_TRB_BLA_Antagonist_Followup_ratio: Tox21 Thyroid Hormone Receptor beta Antagonism Beta-lactamase (BLA) Follow-Up Assay, Ratio (AID 2283958)
How it was run: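 HEK293T TRb-bla (GAL4 DBD + hTRβ LBD), 2% cs-FBS phenol red-free DMEM, 5 h attach; cpds 11-pt triplicate, 18 h 37C; CCF4-AM 2 h RT; 460/530 ratio vs DMSO; CellTiter-Glo viability same wells.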

[7] = TOX21_TRB_BLA_Antagonist_Followup_viability: Viability Assessment in the Tox21 Thyroid Hormone Receptor beta Antagonism Beta-lactamase (BLA) Follow-Up Assay (AID 2283961)
How it was run: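 Cytotoxicity is measured in parallel with the antagonist-mode TRβ beta-lactamase screen, using ATP-coupled luciferase luminescence. Engineered HEK293T cells are treated for 18 h with 11-point compound series in triplicate.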

PGR (gene 5241) [8] = molecular target: PGR (gene 5241) (UniProt P06401); test: TOX21_PR_LUC_Followup_Agonist: Tox21 HEK293 Progesterone Receptor (PR) Agonism Luciferase Follow-Up Assay (AID 2283937; active = hit-call score of the fitted dose curve at least 0.9, where 1 is the maximum; inactive = score below 0.9)
How it was run: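 Cells: HEK293-PR-A-luc, 3,000/well, 10% charcoal-stripped FBS assay medium. Compound added after 5 h; 16 h, 37C, 0% CO2. ONE-Glo luciferase, luminescence. Positive fit vs DMSO.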

Chain of PGR (gene 5241) (P06401 whole entry, looked up): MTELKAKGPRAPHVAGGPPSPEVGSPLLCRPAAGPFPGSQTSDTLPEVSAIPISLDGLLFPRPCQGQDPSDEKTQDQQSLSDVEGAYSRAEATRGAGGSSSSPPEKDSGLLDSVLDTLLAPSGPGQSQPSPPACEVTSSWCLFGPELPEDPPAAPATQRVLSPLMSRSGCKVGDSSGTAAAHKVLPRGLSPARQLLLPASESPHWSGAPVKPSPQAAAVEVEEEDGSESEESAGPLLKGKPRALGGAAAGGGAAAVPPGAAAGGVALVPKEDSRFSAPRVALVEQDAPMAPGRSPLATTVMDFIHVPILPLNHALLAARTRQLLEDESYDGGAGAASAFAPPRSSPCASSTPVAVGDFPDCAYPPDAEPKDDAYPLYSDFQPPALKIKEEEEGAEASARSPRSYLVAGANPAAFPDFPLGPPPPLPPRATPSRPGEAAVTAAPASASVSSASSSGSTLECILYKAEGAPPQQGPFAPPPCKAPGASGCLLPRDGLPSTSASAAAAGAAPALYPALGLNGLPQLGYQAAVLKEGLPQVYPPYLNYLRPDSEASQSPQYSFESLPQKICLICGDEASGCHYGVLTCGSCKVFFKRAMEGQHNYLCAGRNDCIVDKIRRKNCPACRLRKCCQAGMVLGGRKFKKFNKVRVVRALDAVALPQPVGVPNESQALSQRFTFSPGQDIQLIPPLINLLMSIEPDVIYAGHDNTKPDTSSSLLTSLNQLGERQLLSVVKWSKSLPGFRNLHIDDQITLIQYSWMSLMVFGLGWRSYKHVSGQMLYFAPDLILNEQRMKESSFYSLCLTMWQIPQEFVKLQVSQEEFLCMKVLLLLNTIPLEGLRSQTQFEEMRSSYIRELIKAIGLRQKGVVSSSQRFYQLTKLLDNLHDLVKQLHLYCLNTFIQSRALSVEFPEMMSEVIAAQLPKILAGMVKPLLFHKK
Chain of THRB (gene 7068) (P10828 whole entry, looked up, the tested form may be a part): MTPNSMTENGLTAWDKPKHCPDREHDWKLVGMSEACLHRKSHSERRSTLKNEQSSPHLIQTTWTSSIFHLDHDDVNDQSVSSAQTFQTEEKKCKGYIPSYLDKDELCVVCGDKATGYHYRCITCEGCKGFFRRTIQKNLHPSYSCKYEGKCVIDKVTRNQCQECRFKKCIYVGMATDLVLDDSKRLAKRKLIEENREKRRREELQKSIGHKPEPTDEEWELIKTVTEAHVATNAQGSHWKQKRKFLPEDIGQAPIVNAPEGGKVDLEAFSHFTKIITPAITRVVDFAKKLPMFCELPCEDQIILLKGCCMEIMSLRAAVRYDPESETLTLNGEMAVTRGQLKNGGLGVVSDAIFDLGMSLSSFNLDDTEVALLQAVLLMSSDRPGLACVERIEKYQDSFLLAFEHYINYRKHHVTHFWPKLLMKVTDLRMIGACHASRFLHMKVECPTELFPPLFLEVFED
Chain of THRA (gene 7067) (P10827 whole entry, looked up, the tested form may be a part): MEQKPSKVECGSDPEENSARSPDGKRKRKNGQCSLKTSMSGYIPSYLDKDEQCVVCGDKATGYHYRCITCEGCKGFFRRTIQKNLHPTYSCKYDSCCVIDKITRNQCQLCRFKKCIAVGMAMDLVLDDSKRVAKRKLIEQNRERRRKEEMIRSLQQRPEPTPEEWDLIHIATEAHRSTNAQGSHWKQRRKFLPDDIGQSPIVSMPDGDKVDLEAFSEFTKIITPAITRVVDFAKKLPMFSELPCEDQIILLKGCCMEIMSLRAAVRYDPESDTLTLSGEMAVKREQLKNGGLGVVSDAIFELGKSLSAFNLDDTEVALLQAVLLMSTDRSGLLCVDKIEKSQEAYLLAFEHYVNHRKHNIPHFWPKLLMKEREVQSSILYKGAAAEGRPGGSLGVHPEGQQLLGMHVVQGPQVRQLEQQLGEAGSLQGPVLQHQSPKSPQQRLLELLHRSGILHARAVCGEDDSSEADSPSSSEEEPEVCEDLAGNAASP

COC(=O)N(OC)c1ccccc1COc1ccn(-c2ccc(Cl)cc2)n1
outcome [1]: inactive
outcome [2]: inactive
AC50 (PGR (gene 5241) [3]): 13.6 µM (active)
outcome [4]: inactive
outcome [5]: inactive
AC50 [6]: 1.09 µM (active)
outcome (THRA (gene 7067)): inactive
AC50 (THRB (gene 7068)): 4.01 µM (active)
AC50 [7]: 14.9 µM (active)

N#CC(CCc1ccc(Cl)cc1)(Cn1cncn1)c1ccccc1 (stereo not drawn)
outcome [1]: inactive
outcome [2]: inactive
outcome (PGR (gene 5241) [8]): inactive
AC50 (PGR (gene 5241) [3]): 22.5 µM (active)
outcome [4]: inactive
outcome [5]: inactive

CCOP(=S)(OCC)SCn1c(=O)oc2cc(Cl)ccc21
outcome [1]: inactive
outcome [2]: inactive
AC50 (PGR (gene 5241) [3]): 32.8 µM (active)
outcome [4]: inactive

CN(C)C(=S)SSC(=S)N(C)C
AC50 [6]: 24.3 µM (active)
outcome (THRA (gene 7067)): inactive
outcome (THRB (gene 7068)): inactive
outcome [7]: inactive

CCc1nn(C)c(C(=O)NCc2ccc(C(C)(C)C)cc2)c1Cl
outcome [6]: inactive
outcome (THRB (gene 7068)): inactive
AC50 [7]: 4.69 µM (active)

C=CC1(C)OC(=O)N(c2cc(Cl)cc(Cl)c2)C1=O (stereo not drawn)
outcome [1]: inactive
outcome [2]: inactive
outcome (PGR (gene 5241) [3]): inactive
outcome [4]: inactive
outcome [5]: inactive

CON(C)C(=O)Nc1ccc(Cl)c(Cl)c1
outcome [1]: inactive
outcome [2]: inactive
outcome [4]: inactive
outcome [5]: inactive

CC(C)(C)c1ccc(CSc2cnn(C(C)(C)C)c(=O)c2Cl)cc1
outcome [7]: inactive

CO/C=C(/C(=O)OC)c1ccccc1Oc1cc(Oc2ccccc2C#N)ncn1
AC50 [6]: 3.91 µM (active)
outcome (THRA (gene 7067)): inactive
outcome (THRB (gene 7068)): inactive
AC50 [7]: 38.1 µM (active)

CCCCNC(=O)n1c(NC(=O)OC)nc2ccccc21
outcome [6]: inactive
outcome (THRA (gene 7067)): inactive
outcome (THRB (gene 7068)): inactive
outcome [7]: inactive

COc1ccc(C(c2ccc(OC)cc2)C(Cl)(Cl)Cl)cc1
outcome [1]: inactive
outcome [2]: inactive
AC50 (PGR (gene 5241) [3]): 15.2 µM (active)
outcome [4]: inactive
